# Out of some 310,000 compounds screened, about 14,000 (4.5%) showed an effect of 50% or more. Effects have a minus sign here. This excerpt belongs to a sample that is enriched for strong results.
# Target: human ether-à-go-go-related gene (hERG) potassium channel (human, UniProt Q12809)
# Experiment: primary screen, population patch clamp on CHO cells stably expressing hERG; higher = less effect of the substance
# 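Also: peak tail current of the secondary pulse compared with the same well before compound.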
# Chain of human ether-à-go-go-related gene (hERG) potassium channel (Q12809 whole entry, looked up): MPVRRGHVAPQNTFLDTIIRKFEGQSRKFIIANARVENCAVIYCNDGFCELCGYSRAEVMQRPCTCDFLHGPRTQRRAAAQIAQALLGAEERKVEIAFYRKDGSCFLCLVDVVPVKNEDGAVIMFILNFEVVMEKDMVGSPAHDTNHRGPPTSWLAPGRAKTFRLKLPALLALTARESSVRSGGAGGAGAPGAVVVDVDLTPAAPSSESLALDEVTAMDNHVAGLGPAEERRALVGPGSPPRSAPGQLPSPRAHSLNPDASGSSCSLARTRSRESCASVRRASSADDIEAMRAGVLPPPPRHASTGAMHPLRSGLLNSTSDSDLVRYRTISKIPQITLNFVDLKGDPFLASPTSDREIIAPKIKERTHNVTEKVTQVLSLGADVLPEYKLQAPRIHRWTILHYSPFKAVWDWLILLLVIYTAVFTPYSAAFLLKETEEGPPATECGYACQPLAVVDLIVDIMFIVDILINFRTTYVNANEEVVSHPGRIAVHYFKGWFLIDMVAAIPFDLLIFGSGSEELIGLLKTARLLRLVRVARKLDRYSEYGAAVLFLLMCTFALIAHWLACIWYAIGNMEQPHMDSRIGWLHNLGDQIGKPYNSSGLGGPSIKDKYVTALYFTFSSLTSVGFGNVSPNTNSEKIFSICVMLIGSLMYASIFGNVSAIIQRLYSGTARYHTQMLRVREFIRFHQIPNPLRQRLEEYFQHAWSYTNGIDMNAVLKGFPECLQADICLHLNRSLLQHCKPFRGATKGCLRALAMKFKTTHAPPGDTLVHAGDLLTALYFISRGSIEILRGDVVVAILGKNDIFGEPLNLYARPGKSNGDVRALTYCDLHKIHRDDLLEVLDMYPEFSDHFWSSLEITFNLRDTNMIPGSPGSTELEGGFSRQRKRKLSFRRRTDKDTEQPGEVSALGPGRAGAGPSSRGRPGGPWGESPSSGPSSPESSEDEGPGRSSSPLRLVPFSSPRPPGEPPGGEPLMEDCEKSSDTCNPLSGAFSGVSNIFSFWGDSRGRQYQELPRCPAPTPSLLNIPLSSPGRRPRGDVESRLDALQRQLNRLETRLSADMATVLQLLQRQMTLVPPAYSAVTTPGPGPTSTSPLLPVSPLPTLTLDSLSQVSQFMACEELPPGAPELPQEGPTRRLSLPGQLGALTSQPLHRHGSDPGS
row,Compound,"hERG current change (%, negative = inhibition) at 10uM [%]"
1,O=C(CCc1ccccc1)NCCCN1CCOCC1,12.3
2,O=C(COc1ccccc1)N1CCN(c2ccc([N+](=O)[O-])c(N3CCCCC3)c2)CC1,-13.6
3,Cc1noc2ncnc(N3CCN(c4cccc(Cl)c4)CC3)c12,-52
4,CC(=O)Nc1ccc(S(=O)(=O)N2CCC(C(=O)c3ccc(F)cc3)CC2)cc1,-34.6
5,COc1ccc(COCC(O)CN(Cc2ccccc2)C(C)C)cc1OC (centres unmarked),0.398
6,CCOc1cc(/C=N/NC(=O)CN2CCCCC2)ccc1O,-5.51
7,CCC(C)NC(=O)Nc1ccccc1F (centres unmarked),-24.5
8,O=C(NCC(=O)N(CCN1CCOCC1)C(C(=O)NC1CCCC1)c1cccs1)c1ccco1 (centres unmarked),-0.929
9,Cc1ccc(OCCSc2nc3ccccc3n2CCC(=O)O)cc1,9.74
10,Cc1oncc1-c1cn2ccccc2n1,6.61
11,CCC(=O)c1ccccc1OCCN1CCN(Cc2ccccc2)CC1.O=C(O)C(=O)O,-59.1
12,O=C(C1CCCN(Cc2ccc3c(c2)OCO3)C1)N1CCCC1.O=C(O)C(=O)O (centres unmarked),9.26
13,Cc1cccc(Cl)c1NC(=S)NCCc1ccccn1,11.9
14,Cc1ccc2c(CC(=O)Nc3c(C)n(C)n(-c4ccccc4)c3=O)coc2c1,-7.21
15,O=C(NC1CCCCC1)C1CCN(C(=O)c2ccc(Cl)cc2)CC1,-6.16
16,COC(=O)c1ccc(NC(=O)COC(=O)C2CCC2)cc1,4.03
17,COc1ccc2[nH]cc(CCNC(=O)C3CC(=O)N(c4ccc(Cl)cc4)C3)c2c1 (centres unmarked),-10.4
18,O=C(COC(=O)/C=C/c1ccc(S(=O)(=O)N2CCOCC2)cc1)NC1CCCCCCC1,32.2
19,C=CCc1cccc(CNc2cnc3ccccc3c2)c1O,-4.21
20,COc1cccc(CN2CCN(C3CCN(c4cccc(C)c4C)CC3)CC2CCO)c1 (centres unmarked),-66.2
21,NC(=O)C1CCN(CC(=O)Nc2cccnc2Cl)CC1,19.4
22,O=C(c1ccc2nc(-c3ccco3)c(-c3ccco3)nc2c1)N1CCN(c2ncccn2)CC1,-67.8
23,Cc1onc(-c2ccccc2)c1C(=O)OCc1nnc(-c2ccc([N+](=O)[O-])cc2)o1,-71.5
24,NC(=O)COc1ccc(-n2cnnn2)cc1,32.4
25,CCOCC(=O)Nc1cc(-c2cn3cccnc3n2)ccc1C,6.69
26,O=C(N/C(=C\c1ccco1)C(=O)N1CCC(O)CC1)c1ccccc1,27.7
27,C=CCn1c(SCC(=O)NCc2ccc3c(c2)OCO3)nnc1-c1cccnc1,-0.64

row,Compound,"hERG current change (%, negative = inhibition) at 10uM [%]"
1,O=C(NCCCN1CCOCC1)C1Nc2ccc(OC(F)(F)F)cc2C2C=CCC12 (centres unmarked),-18.9
2,Cc1cc(C)n2nc(C(=O)OCC(=O)N3C(C)CCCC3C)nc2n1 (centres unmarked),21.5
3,Fc1ccccc1-c1csc(=Nc2cccnc2)n1CCCn1ccnc1,-60.1
4,O=C(CN1CCN(Cc2ccccc2)CC1)N1N=CCC1c1ccccc1 (centres unmarked),-1.06
5,CCOC(=O)c1[nH]c2ccc(Br)cc2c1NC(=O)CNC,-7.67
6,CC(C)CCNC(=O)C(c1ccco1)N(CCCO)C(=O)Cn1nnc(-c2ccc(F)cc2)n1 (centres unmarked),-20.2
7,CCCN1C2CCCC1CC(NC(=O)c1ccc(Br)cc1)C2 (centres unmarked),-66.3
8,COc1ccc(N2CCN(C(=O)c3cn(CC4CCCCC4)nn3)CC2)cc1,-14.3
9,CN(CCOc1ccccc1)CC(O)COc1ccccc1 (centres unmarked),10.8
10,Cn1c(SCC(=O)NC2CC2)nnc1-c1cccc(NC(=O)c2ccccc2F)c1,-3.11
11,CCN(CC)S(=O)(=O)c1ccc(C(=O)NC2CN3CCC2CC3)cc1 (centres unmarked),25.6
12,COc1ccc(N(CC(=O)NCCOc2ccccc2)S(=O)(=O)c2ccc(C)cc2)cc1,-54.8
13,O=C(CN1CCN(c2ccccc2O)CC1)NC(c1ccccc1)c1ccccc1,-22.7
14,CCn1c(SCC(=O)Nc2c(C#N)cnn2-c2ccccc2)nnc1-c1cccs1,-13.6
15,CCOC(=O)c1c(NC(=O)CSc2nc3ccccc3o2)sc(C)c1C,19.4
16,COc1cc(/C=N/NC(=O)CN2CCCCC2)ccc1OCc1ccccc1,-64.1
17,COc1ccc(CCNC(=O)c2coc3ccccc3c2=O)cc1OC,-4.09
18,O=C(NCCc1ccc(OC(F)F)cc1)C1CC(=O)N(c2ccc3c(c2)OCCO3)C1 (centres unmarked),-47.6
19,O=C(CSc1nc2c(sc3ccccc32)c(=O)n1Cc1ccccc1)NCC1CCCO1 (centres unmarked),16.8
20,Cc1ccc(C(=O)C2CCN(CC(=O)Nc3ccccc3C)CC2)cc1,-68.9
21,Cc1ccc(S(=O)(=O)N(Cc2cccc(Cl)c2)C(=O)N2CCN(C)CC2)cc1,9.85
22,N#Cc1nc(COc2ccccc2F)oc1NCCCn1ccnc1,-42.5
23,Cn1c(O)c(C=NCCN2CCN(C(=O)Nc3ccccc3)CC2)c(=O)n(C)c1=O,13.1
24,Cc1ccc(-c2csc3nc[nH]c(=O)c23)cc1,6.88
25,C(#Cc1ccccc1)CN1CCN(c2ccccn2)CC1.Cl,-8.88
26,CCOc1ccc(C(=O)NC(=S)Nc2cccnc2)cc1[N+](=O)[O-],-16.1

# Reference: PMC4336329 (PLoS ONE, 2015)
